Source: PubChem BioAssay
The source made the active and inactive calls.

assay: ATP-based viability of Huh7 replicon cells – cell-based, CellTiter-Glo luminescence, basal, 48 h, cytotoxicity control for HCV replication inhibitor project, primary screen (AID 1143); settings: higher = more signal, called active from +8 up or from −8 down;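 also: Huh7 hepatoma cells carrying a hepatitis C replication reporter with no stimulus; test concentration not given here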

Row | Compound | z-score
1 | COCC(=C=CC[C@@H](O)c1ccc(CO)o1)CCO | -3.6 (inactive)
2 | CC(C)N1C(=O)c2ccccc2[C@@H](C(=O)NCCCN(C)C)[C@@H]1c1ccc(CO)cc1 | -0.921 (inactive)
3 | C=C[C@@H](COC(C)=O)N(Cc1ccc([N+](=O)[O-])cc1)S(=O)(=O)c1ccc(Br)cc1 | -1.97 (inactive)
4 | CC(C)C(=C=CC[C@@H](O)c1ccccc1OCCO)C[C@@H](O)c1ccccn1 | -1.3 (inactive)
5 | C=CCNC(=O)[C@@H]1[C@H]2C(=O)O[C@H](c3ccccc3)[C@H](c3ccccc3)N2[C@H](c2ccc(O)cc2)[C@@]12C(=O)N(C(=O)OCCOC)c1ccccc12 | -4.99 (inactive)
6 | CC(C)(C)OC(=O)CC[C@@]1(C(=O)NCCN2CCOCC2)N=C(c2ccc(OCCCO)cc2)O[C@@H]1c1ccccc1 | 0.256 (inactive)
7 | N#Cc1ccc(NN2C(C(O)C3CCCCC3)C=CC3C(=O)N(c4ccccc4)C(=O)C32)cc1 (stereo not given) | 0.124 (inactive)
8 | C=CCN1C(=O)[C@]2(O[C@H](CCO)[C@@H]([Si](C)(C)c3ccc(OC)cc3)[C@@H]2C)c2cc(NC(=O)[C@H](C)O)ccc21 | -6.12 (inactive)
9 | O=C1O[C@H](c2ccccc2)[C@H](c2ccccc2)N2[C@H]1[C@@H](C(=O)N1CCN(c3ncccn3)CC1)[C@]1(C(=O)Nc3ccccc31)[C@H]2c1ccc(OCCO)cc1 | -5.5 (inactive)
10 | O=C1OCCC/C=C\[C@H]2OC34C=CCN(Cn5nnc6ccccc65)C(=O)[C@H]3N(CCCCCO)C(=O)[C@@H]4C12 (stereo not given in full) | -0.19 (inactive)
11 | COc1cc2c(cc1OC)CN(C(=O)[C@@H]1[C@H]3C(=O)O[C@H](c4ccccc4)[C@H](c4ccccc4)N3[C@H](c3ccccc3OCCO)[C@@]13C(=O)Nc1ccc(C#CCNC(N)=O)cc13)CC2 | -2 (inactive)
12 | COC(=O)[C@@]1(Cc2ccccc2)[C@H]2c3cc(C(=O)N4CCCC4)n(C)c3C[C@H]2CN1C(=O)c1ccccc1 | -1.6 (inactive)
13 | O=C1O[C@H](c2ccccc2)[C@H](c2ccccc2)N2[C@H]1[C@@H](C(=O)Nc1nc3ccccc3s1)[C@]1(C(=O)Nc3ccccc31)[C@H]2c1ccc(O)cc1 | -1.69 (inactive)
14 | CCN(CC)c1ccc(N2CC=CC34O[C@@H]5C=CCCOC(=O)C5[C@H]3C(=O)N(CCCCCO)[C@@H]4C2=O)cc1 (stereo not given in full) | -0.484 (inactive)
15 | COCCOC(=O)N1C(=O)[C@@]2(c3cc(C#CCC(C(=O)OC)C(=O)OC)ccc31)[C@H](c1ccc(O)cc1)N1[C@H](c3ccccc3)[C@H](c3ccccc3)OC(=O)[C@H]1[C@@H]2C(N)=O | -0.427 (inactive)
16 | NC(=O)NCC#Cc1ccc2c(c1)[C@]1(C(=O)N2)[C@H](C(=O)N2CCCCCCC2)[C@H]2C(=O)O[C@H](c3ccccc3)[C@H](c3ccccc3)N2[C@@H]1c1ccc(OCCO)cc1 | -0.416 (inactive)
17 | CC(C)N1CC=CC23O[C@@H]4C=CCOC(=O)[C@@H]4[C@H]2C(=O)N(CCO)[C@@H]3C1=O (stereo not given in full) | 0.273 (inactive)
18 | COc1ccc(CCNC(=O)[C@@]2(c3ccc([N+](=O)[O-])cc3)CC(=O)N(CC34CC5CC(CC(C5)C3)C4)[C@@H]2c2ccc(CO)cc2)cc1 | -5.75 (inactive)

Row | Compound | z-score
19 | COCCOC(=O)N1C(=O)[C@@]2(c3ccccc31)[C@H](C(=O)NC[C@H](O)c1ccccc1)[C@H]1C(=O)O[C@H](c3ccccc3)[C@H](c3ccccc3)N1[C@@H]2c1ccc(OCCO)cc1 | -3.37 (inactive)
20 | COc1ccc(C(O)C2C=CC3C(=O)NC(=O)C3N2Nc2ccccn2)cc1OCc1ccccc1 (stereo not given) | 0.716 (inactive)
21 | COCCOC(=O)N1C(=O)[C@@]2(c3cc(C#CC4=CCCCC4)ccc31)[C@H](C(=O)NC[C@H](O)c1ccccc1)[C@H]1C(=O)O[C@H](c3ccccc3)[C@H](c3ccccc3)N1[C@@H]2c1ccc(O)cc1 | -3.91 (inactive)
22 | COc1ccc([Si](C)(C)[C@@H]2[C@@H](CCn3cc([C@H](O)c4ccccc4)nn3)O[C@]3(C(=O)N(Cc4ccc(N5C(=O)c6cccc7cccc5c67)cc4)c4ccccc43)[C@H]2C)cc1 | -4.7 (inactive)
23 | [N-]=[N+]=NCc1ccccc1C[C@]1(C(=O)O)N=C(c2ccc(OCCCO)cc2)O[C@H]1c1ccccc1CN=[N+]=[N-] | -1.42 (inactive)
24 | CC(C)NC(=O)[C@@H]1c2ccccc2C(=O)N(Cc2ccccc2)[C@H]1c1ccc(CO)cc1 | -0.0084 (inactive)
25 | COCCOC(=O)N1C(=O)[C@@]2(c3cc(C#CCNC(N)=O)ccc31)[C@H](c1ccccc1OCCO)N1[C@H](c3ccccc3)[C@H](c3ccccc3)OC(=O)[C@H]1[C@@H]2C(N)=O | -0.895 (inactive)
26 | O=C1C2C=CC(C(O)c3ccc(B(O)O)cc3)N(Nc3ccccc3)C2C(=O)N1c1ccccc1 (stereo not given) | -2.7 (inactive)
27 | COC(=O)[C@@]1(Cc2ccc(F)cc2)[C@H]2c3cc(C(=O)N(C)C)n(CCc4ccccn4)c3C[C@H]2CN1C(=O)c1ccccc1 | -1.86 (inactive)
28 | Cc1ccc(S[C@]2(C(=O)NC3CC3)CC(=O)N(Cc3ccccc3)[C@@H]2c2ccc(CO)cc2)cc1 | 0.103 (inactive)
29 | O=C1C2C=CC(C(O)c3ccc(F)cc3)N(Nc3ccccc3)C2C(=O)N1c1ccccc1 (stereo not given) | 0.633 (inactive)
30 | Cc1cc(C)c(C(O)C2C=CC3C(=O)N(C)C(=O)C3N2Nc2ccccc2)c(C)c1 (stereo not given) | 1.06 (inactive)
31 | [N-]=[N+]=NCc1ccccc1C[C@]1(C(=O)NCCN2CCOCC2)N=C(c2ccc(OCCCO)cc2)O[C@H]1c1ccccc1N=[N+]=[N-] | -3.01 (inactive)
32 | O=C(OCCF)C1=CCC(c2cccc(Cl)c2)O1 (stereo not given) | -2.33 (inactive)
33 | [N-]=[N+]=NCc1ccccc1C[C@]1(C(=O)NCC(O)CO)N=C(c2ccc(OCCCO)cc2)O[C@H]1c1ccccc1N=[N+]=[N-] (stereo not given in full) | -2.54 (inactive)
34 | COCC1=C2[C@@H](CCc3ccccc3)OB(O)C[C@@H]2[C@@H]2C(=O)N(Cc3ccccc3)C(=O)[C@@H]2C1 | 0.0597 (inactive)
35 | [N-]=[N+]=Nc1ccccc1[C@H]1OC(c2ccc(OCCCO)cc2)=N[C@@]1(CCS(=O)(=O)c1ccccc1)C(=O)O | -1.06 (inactive)
